Reference: article PMC7862700, “An all-to-all approach to the identification of sequence-specific readers for epigenetic DNA modifications on cytosine”

Legend:
Experiment in all cases: DAPPL (digital affinity profiling via proximity ligation, sequencing); 10 mM Tris-HCl pH 7.5, 50 mM NaCl, 1 mM DTT, 4% glycerol, room temperature, 30 min; GST-TFs on glutathione beads, 16-mer random dsDNA library, 0.1% formaldehyde crosslink after washing; high values mean tight binding
Conditions in all cases: protein: recombinant; tags: N-terminal GST; dsDNA, one strand shown
ERF = target: T1, ERF (Homo sapiens, UniProt P50548 1-548)
T1 sequence: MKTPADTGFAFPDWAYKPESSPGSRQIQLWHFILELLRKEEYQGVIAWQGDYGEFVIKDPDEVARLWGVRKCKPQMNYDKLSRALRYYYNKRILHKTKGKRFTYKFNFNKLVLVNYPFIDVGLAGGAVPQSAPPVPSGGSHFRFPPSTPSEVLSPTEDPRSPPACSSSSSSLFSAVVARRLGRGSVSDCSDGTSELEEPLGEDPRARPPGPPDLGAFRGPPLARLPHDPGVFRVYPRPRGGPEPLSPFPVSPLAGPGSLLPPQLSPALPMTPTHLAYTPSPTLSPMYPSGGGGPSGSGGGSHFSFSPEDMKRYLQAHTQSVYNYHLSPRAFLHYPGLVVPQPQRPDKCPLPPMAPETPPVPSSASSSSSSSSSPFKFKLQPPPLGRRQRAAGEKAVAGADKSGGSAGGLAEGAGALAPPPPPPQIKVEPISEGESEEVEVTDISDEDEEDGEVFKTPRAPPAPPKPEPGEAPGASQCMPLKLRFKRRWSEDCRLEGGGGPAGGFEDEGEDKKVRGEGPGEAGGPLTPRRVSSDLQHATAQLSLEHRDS
Outline: (§1)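 GST fusions of human transcription factors were expressed in yeast and captured with glutathione beads. Once given DNA barcodes and pooled alongside a tag-only sample, they were incubated for 30 min at room temperature with 200 nmole of a random double-stranded 16-mer DNA library in Tris/NaCl/DTT/glycerol buffer, then washed, crosslinked (0.1% formaldehyde), proximity-ligated, PCR-amplified and sequenced on an Illumina NextSeq500. The binding signal of each hexamer is its read frequency for a factor divided by its frequency for the tag-only sample.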

ETV3L = target: T2, ETV3L (Homo sapiens, UniProt Q6ZN32 1-361)
T2 sequence: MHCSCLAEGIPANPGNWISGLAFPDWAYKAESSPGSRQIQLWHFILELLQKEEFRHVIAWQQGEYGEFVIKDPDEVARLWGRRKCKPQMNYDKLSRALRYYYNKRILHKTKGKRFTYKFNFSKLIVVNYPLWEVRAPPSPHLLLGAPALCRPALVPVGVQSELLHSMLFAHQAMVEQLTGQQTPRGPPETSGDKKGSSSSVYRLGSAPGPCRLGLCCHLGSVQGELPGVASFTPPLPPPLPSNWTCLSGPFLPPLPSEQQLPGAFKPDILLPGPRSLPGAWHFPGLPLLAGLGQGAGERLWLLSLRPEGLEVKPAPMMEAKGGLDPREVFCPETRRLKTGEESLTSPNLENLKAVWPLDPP
Outline: as §1

ETS2 = target: T3, ETS2 (Homo sapiens, UniProt P15036 1-469)
T3 sequence: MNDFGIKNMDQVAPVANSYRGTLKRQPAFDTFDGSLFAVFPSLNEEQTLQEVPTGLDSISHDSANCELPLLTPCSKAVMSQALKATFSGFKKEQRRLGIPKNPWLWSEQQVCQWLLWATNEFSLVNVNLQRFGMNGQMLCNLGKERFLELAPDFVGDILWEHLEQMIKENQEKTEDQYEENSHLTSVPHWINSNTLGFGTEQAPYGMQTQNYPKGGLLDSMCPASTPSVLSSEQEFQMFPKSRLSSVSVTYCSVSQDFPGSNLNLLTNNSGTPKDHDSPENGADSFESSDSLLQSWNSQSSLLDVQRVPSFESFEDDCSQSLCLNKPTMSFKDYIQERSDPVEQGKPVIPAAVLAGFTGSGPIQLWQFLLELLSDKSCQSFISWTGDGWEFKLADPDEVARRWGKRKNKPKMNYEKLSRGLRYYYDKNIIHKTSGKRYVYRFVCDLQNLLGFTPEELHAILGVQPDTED
Outline: as §1

SPDEF = target: T4, SPDEF (Homo sapiens, UniProt O95238 1-335)
T4 sequence: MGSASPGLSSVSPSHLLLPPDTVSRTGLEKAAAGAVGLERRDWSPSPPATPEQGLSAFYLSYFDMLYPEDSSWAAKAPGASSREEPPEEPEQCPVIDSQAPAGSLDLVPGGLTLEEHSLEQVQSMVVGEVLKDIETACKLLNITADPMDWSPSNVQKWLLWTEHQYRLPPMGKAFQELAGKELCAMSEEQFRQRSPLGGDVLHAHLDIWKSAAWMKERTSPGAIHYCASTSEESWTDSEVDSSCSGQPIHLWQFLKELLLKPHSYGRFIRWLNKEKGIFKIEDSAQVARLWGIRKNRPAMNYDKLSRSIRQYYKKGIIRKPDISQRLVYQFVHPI
Outline: as §1

ETV7 = target: T5, ETV7 (Homo sapiens, UniProt Q9Y603 1-341)
T5 sequence: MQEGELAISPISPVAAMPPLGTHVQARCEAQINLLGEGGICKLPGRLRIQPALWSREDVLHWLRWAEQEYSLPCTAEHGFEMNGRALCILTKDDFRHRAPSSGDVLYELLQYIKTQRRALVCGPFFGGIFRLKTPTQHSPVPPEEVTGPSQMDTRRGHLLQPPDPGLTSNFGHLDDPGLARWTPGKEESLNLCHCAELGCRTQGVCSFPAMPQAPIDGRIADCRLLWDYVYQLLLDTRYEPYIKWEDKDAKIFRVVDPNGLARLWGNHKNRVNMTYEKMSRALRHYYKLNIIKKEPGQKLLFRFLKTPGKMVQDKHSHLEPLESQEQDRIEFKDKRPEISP
Outline: as §1

ELF5 = target: T6, ELF5 (Homo sapiens, UniProt Q9UKW6-2 1-255)
T6 sequence: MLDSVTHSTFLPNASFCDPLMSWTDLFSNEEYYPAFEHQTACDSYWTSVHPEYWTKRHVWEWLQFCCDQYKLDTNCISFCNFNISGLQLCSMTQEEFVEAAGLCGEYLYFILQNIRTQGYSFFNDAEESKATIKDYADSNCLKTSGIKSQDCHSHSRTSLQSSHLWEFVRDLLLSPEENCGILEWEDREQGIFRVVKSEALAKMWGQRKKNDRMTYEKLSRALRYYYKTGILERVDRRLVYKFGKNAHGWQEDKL
Outline: as §1

ETV3 = target: T7, ETV3 (Homo sapiens, UniProt P41162-2 1-143)
T7 sequence: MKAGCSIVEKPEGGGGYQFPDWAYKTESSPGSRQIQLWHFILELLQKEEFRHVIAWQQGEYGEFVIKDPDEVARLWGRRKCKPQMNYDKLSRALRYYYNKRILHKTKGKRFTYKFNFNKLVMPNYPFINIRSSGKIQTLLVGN
Outline: as §1

ETV6 = ETV6 (Homo sapiens, UniProt P41212 1-452)
Outline: as §1

Chain of ETV6 (P41212 whole entry): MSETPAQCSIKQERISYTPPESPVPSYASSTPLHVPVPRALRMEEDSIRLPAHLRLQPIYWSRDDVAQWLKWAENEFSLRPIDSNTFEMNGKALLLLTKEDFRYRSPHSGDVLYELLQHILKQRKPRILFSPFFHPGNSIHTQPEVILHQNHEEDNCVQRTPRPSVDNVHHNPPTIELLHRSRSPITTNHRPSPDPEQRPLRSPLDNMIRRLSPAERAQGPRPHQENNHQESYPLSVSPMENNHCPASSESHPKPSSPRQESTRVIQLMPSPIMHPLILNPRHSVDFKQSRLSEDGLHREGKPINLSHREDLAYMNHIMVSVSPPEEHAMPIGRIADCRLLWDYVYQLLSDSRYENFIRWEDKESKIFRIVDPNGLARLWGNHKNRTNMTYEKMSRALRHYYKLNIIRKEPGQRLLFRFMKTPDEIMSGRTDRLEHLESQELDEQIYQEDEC

Sequence	binding signal (ERF)	binding signal (ETV3L)	binding signal (ETS2)	binding signal (SPDEF)	binding signal (ETV7)	binding signal (ELF5)	binding signal (ETV3)	binding signal (ETV6)
TGCAAC	1.31 fold enrichment (6-mer frequency, TF over GST control)	1.28 fold enrichment (6-mer frequency, TF over GST control)	1.28 fold enrichment (6-mer frequency, TF over GST control)	1.37 fold enrichment (6-mer frequency, TF over GST control)	1.19 fold enrichment (6-mer frequency, TF over GST control)	1.23 fold enrichment (6-mer frequency, TF over GST control)	1.32 fold enrichment (6-mer frequency, TF over GST control)	1.35 fold enrichment (6-mer frequency, TF over GST control)
TTGTAC	1.31 fold enrichment (6-mer frequency, TF over GST control)	1.41 fold enrichment (6-mer frequency, TF over GST control)	1.34 fold enrichment (6-mer frequency, TF over GST control)	1.54 fold enrichment (6-mer frequency, TF over GST control)	1.33 fold enrichment (6-mer frequency, TF over GST control)	1.23 fold enrichment (6-mer frequency, TF over GST control)	1.44 fold enrichment (6-mer frequency, TF over GST control)	1.48 fold enrichment (6-mer frequency, TF over GST control)
CGAGCA	1.17 fold enrichment (6-mer frequency, TF over GST control)	1.13 fold enrichment (6-mer frequency, TF over GST control)	1.06 fold enrichment (6-mer frequency, TF over GST control)	1.18 fold enrichment (6-mer frequency, TF over GST control)	1.06 fold enrichment (6-mer frequency, TF over GST control)	1.03 fold enrichment (6-mer frequency, TF over GST control)	1.04 fold enrichment (6-mer frequency, TF over GST control)	1.06 fold enrichment (6-mer frequency, TF over GST control)
ACATGT	1.15 fold enrichment (6-mer frequency, TF over GST control)	1.19 fold enrichment (6-mer frequency, TF over GST control)	1.15 fold enrichment (6-mer frequency, TF over GST control)	1.19 fold enrichment (6-mer frequency, TF over GST control)	1.16 fold enrichment (6-mer frequency, TF over GST control)	1.12 fold enrichment (6-mer frequency, TF over GST control)	1.16 fold enrichment (6-mer frequency, TF over GST control)	1.14 fold enrichment (6-mer frequency, TF over GST control)
TATGTG	1.07 fold enrichment (6-mer frequency, TF over GST control)	1.02 fold enrichment (6-mer frequency, TF over GST control)	1.07 fold enrichment (6-mer frequency, TF over GST control)	1.09 fold enrichment (6-mer frequency, TF over GST control)	1.04 fold enrichment (6-mer frequency, TF over GST control)	1.01 fold enrichment (6-mer frequency, TF over GST control)	1.09 fold enrichment (6-mer frequency, TF over GST control)	1.07 fold enrichment (6-mer frequency, TF over GST control)
CCGCAC	1.46 fold enrichment (6-mer frequency, TF over GST control)	1.55 fold enrichment (6-mer frequency, TF over GST control)	1.47 fold enrichment (6-mer frequency, TF over GST control)	1.46 fold enrichment (6-mer frequency, TF over GST control)	1.4 fold enrichment (6-mer frequency, TF over GST control)	1.59 fold enrichment (6-mer frequency, TF over GST control)	1.61 fold enrichment (6-mer frequency, TF over GST control)	1.56 fold enrichment (6-mer frequency, TF over GST control)
CCCTTG	1.24 fold enrichment (6-mer frequency, TF over GST control)	1.08 fold enrichment (6-mer frequency, TF over GST control)	1.16 fold enrichment (6-mer frequency, TF over GST control)	1.28 fold enrichment (6-mer frequency, TF over GST control)	1.18 fold enrichment (6-mer frequency, TF over GST control)	1.1 fold enrichment (6-mer frequency, TF over GST control)	1.13 fold enrichment (6-mer frequency, TF over GST control)	1.17 fold enrichment (6-mer frequency, TF over GST control)
CCCCCA	1.06 fold enrichment (6-mer frequency, TF over GST control)	1.21 fold enrichment (6-mer frequency, TF over GST control)	1.19 fold enrichment (6-mer frequency, TF over GST control)	1.22 fold enrichment (6-mer frequency, TF over GST control)	1.11 fold enrichment (6-mer frequency, TF over GST control)	1.24 fold enrichment (6-mer frequency, TF over GST control)	1.3 fold enrichment (6-mer frequency, TF over GST control)	1.19 fold enrichment (6-mer frequency, TF over GST control)
ACGGAA	1.53 fold enrichment (6-mer frequency, TF over GST control)	1.73 fold enrichment (6-mer frequency, TF over GST control)	1.86 fold enrichment (6-mer frequency, TF over GST control)	1.78 fold enrichment (6-mer frequency, TF over GST control)	1.57 fold enrichment (6-mer frequency, TF over GST control)	2.24 fold enrichment (6-mer frequency, TF over GST control)	1.93 fold enrichment (6-mer frequency, TF over GST control)	2.14 fold enrichment (6-mer frequency, TF over GST control)
TGCTGA	1.03 fold enrichment (6-mer frequency, TF over GST control)	1.05 fold enrichment (6-mer frequency, TF over GST control)	1.11 fold enrichment (6-mer frequency, TF over GST control)	1.11 fold enrichment (6-mer frequency, TF over GST control)	1.07 fold enrichment (6-mer frequency, TF over GST control)	1 fold enrichment (6-mer frequency, TF over GST control)	1.12 fold enrichment (6-mer frequency, TF over GST control)	1.01 fold enrichment (6-mer frequency, TF over GST control)
CACAAA	1.18 fold enrichment (6-mer frequency, TF over GST control)	1.16 fold enrichment (6-mer frequency, TF over GST control)	1.16 fold enrichment (6-mer frequency, TF over GST control)	1.12 fold enrichment (6-mer frequency, TF over GST control)	1.01 fold enrichment (6-mer frequency, TF over GST control)	1.1 fold enrichment (6-mer frequency, TF over GST control)	1.09 fold enrichment (6-mer frequency, TF over GST control)	1.08 fold enrichment (6-mer frequency, TF over GST control)
TTCCTC	2.13 fold enrichment (6-mer frequency, TF over GST control)	2.21 fold enrichment (6-mer frequency, TF over GST control)	2.22 fold enrichment (6-mer frequency, TF over GST control)	1.96 fold enrichment (6-mer frequency, TF over GST control)	1.96 fold enrichment (6-mer frequency, TF over GST control)	3.84 fold enrichment (6-mer frequency, TF over GST control)	2.38 fold enrichment (6-mer frequency, TF over GST control)	2.48 fold enrichment (6-mer frequency, TF over GST control)
CATCGA	1.16 fold enrichment (6-mer frequency, TF over GST control)	1.21 fold enrichment (6-mer frequency, TF over GST control)	1.15 fold enrichment (6-mer frequency, TF over GST control)	1.04 fold enrichment (6-mer frequency, TF over GST control)	1.13 fold enrichment (6-mer frequency, TF over GST control)	1.05 fold enrichment (6-mer frequency, TF over GST control)	1.08 fold enrichment (6-mer frequency, TF over GST control)	1.01 fold enrichment (6-mer frequency, TF over GST control)
TTTTGA	1.15 fold enrichment (6-mer frequency, TF over GST control)	1.07 fold enrichment (6-mer frequency, TF over GST control)	1.07 fold enrichment (6-mer frequency, TF over GST control)	1.05 fold enrichment (6-mer frequency, TF over GST control)	1.02 fold enrichment (6-mer frequency, TF over GST control)	1 fold enrichment (6-mer frequency, TF over GST control)	1.03 fold enrichment (6-mer frequency, TF over GST control)	1.04 fold enrichment (6-mer frequency, TF over GST control)
GGGCTA	1.02 fold enrichment (6-mer frequency, TF over GST control)	1.18 fold enrichment (6-mer frequency, TF over GST control)	1.2 fold enrichment (6-mer frequency, TF over GST control)	1.09 fold enrichment (6-mer frequency, TF over GST control)	1.06 fold enrichment (6-mer frequency, TF over GST control)	1.09 fold enrichment (6-mer frequency, TF over GST control)	1.12 fold enrichment (6-mer frequency, TF over GST control)	1.13 fold enrichment (6-mer frequency, TF over GST control)
